Test results from the supplement of paper PMC10338343.
± gives the standard deviation.

Tested on: MILI (PIWIL2) piRISC loaded with piRNA #1 (26 nt)
Assay: pre-steady-state target cleavage rate (min^-1); guide: piRNA #1 5'p-UGAGGUAGUAGGUUGUAUAGUAUCCA; MIWI and MILI are mouse PIWI proteins and EfPiwi is from a freshwater sponge; tags in brackets are library labels; higher = faster piRNA-guided slicing of the target
Conditions: auxiliary factor: 500 nM mouse GTSF1
Procedure: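 Cleave-'n-Seq: a library of target RNAs (target site embedded in constant flanks, ACAGCATTCCGCGTTAGTGATATCCG... 5' flank; DNA-blocked outside the site) at 0.1 nM was incubated with 1 nM active mouse MILI or MIWI piRISC (synthetic 5'-monophosphorylated piRNA guide) with or without 500 nM mouse GTSF1 at 33 °C for 1 min to 16 h. Uncleaved targets were sequenced and normalised to non-target controls, and the pooled three trials were fitted to a burst-and-steady-state model to give the pre-steady-state cleavage rate (min^-1; k3 is constrained to at most 1e-4). Sequence is the target site only; target names encode pairing extent (gX:gY) and contiguous / 1-mismatch / 2-mismatch / bulge geometry. Fits with R² ≤ 0 are excluded.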

| Sequence | pre-steady-state target cleavage rate |
| --- | --- |
| GGAGACGAUACAAUACAACCUAGUACCUCA | 0.0665 ± 0.011 |
| GGAGACCUAACUAUACAACCUACUACACUCA | 0.168 ± 0.028 |
| GGAGAGGAUACUAGUACAACCUACUACCUCA | 0.079 ± 0.011 |
| GGAGACGAUACUAUACAACCUACUACCAUCA | 0.134 ± 0.013 |
| GGAGACGAUACUAUACAAACUACUACCUCA | 0.245 ± 0.015 |
| GGAGACGAUACUUUACAACCUACUACGUCA | 0.0766 ± 0.011 |
| GGAGACCAUACUAUACAAACUACUACCUCA | 0.234 ± 0.017 |
| GGAGACCAUAGUAUACAACCUACUACGUCA | 0.0462 ± 0.0097 |
| GGAGACCAUCACUAUACAACCUACUACCUCA | 0.147 ± 0.021 |
| GGAGAGGAUACUAUACAACCUAACUACCUCA | 0.0231 ± 0.0035 |
| GGAGUGGUUACUUUACAACCUACUACCUCA | 0.162 ± 0.0089 |
| GGAGACGAUACUUUACAACCUUCUACCUCA | 0.00805 ± 0.0018 |
| GGAGACCUAACUAUACACCCUACUACCUCA | 0.0388 ± 0.013 |
| GGAGACCUAUGUAUACAACCUACUAACCUCA | 0.0935 ± 0.013 |
| GGAGACCUUACUAUACAACCUAGCUACCUCA | 0.0317 ± 0.0069 |
| GGAGACCUAUGUAUACAACCUACUACGACA | 0.0279 ± 0.0061 |
| GGAGAGGAUACUAUGACAACCUACUACCUCA | 0.143 ± 0.013 |
| GGAGACCUAUCAUUACAACCUACUACCUCA | 0.0146 ± 0.0049 |
| GGAGACCUUCACUAUACAACCUACUACCUCA | 0.107 ± 0.017 |
| GGAGACCUAACUGAUACAACCUACUACCUCA | 0.183 ± 0.045 |

| Sequence | pre-steady-state target cleavage rate |
| --- | --- |
| GGAGUGGAUACUAUACUACCUACUUCCUCA | 0.0121 ± 0.0027 |
| GGAGACCUAUGUAUACAACCUACUACCUGCA | 0.0635 ± 0.011 |
| GGAGACCUUACUAAACAACCUACAACCUCA | 0.178 ± 0.025 |
| GGAGACCUAUGUAUAUCAACCUACUACCUCA | 0.00312 ± 0.0027 |
| GGAGACCUAUGUACUACAACCUACUACCUCA | 0.00901 ± 0.0026 |
| GGAGACCUAUGAUAUGAAGGAACUACCUCA | < 0.0001 |
| GGAGACCUAUCUGAUACAACCUACUACCUCA | 0.0421 ± 0.0081 |
| GGAGAGGAUACUAUACAACCCUACUACCUCA | 0.0028 ± 0.0028 |
| GGAGUGGAUACUCUACAACCUACUACCUCA | 0.194 ± 0.011 |
| GGAGACCUAUCUAUAUCAACCUACUACCUCA | 0.00847 ± 0.0035 |
| GGAGACCUUACAAUACAACCUACUACCACA | 0.133 ± 0.015 |
| GGAGUGCAUACUUUACAACCUACUACCUCA | 0.166 ± 0.0083 |
| GGAGACCUAUGAUUACAACCUACUACCACA | 0.00372 ± 0.0023 |
| GGAGACCUAUGUAUAGAUCCUACUACCUCA | 0.0611 ± 0.0081 |
| GGAGACCAAACUAAACAACCUACUACCUCA | 0.104 ± 0.027 |
| GGAGACGAUACUAUACAACCUAGUACCUCA | 0.0648 ± 0.014 |
| GGAGUGGAUACUAUACAUCCAACUACCUCA | 0.00718 ± 0.0021 |
| GGAGACCUAAACUAUACAACCUACUACCUCA | 0.148 ± 0.018 |
| GGAGAGGAUUCUAUACAACCUACUUCCUCA | 0.00504 ± 0.0027 |
| GGAGACCUAACUAUAGAAGCUACUACCUCA | 0.156 ± 0.029 |
